# Bioassay records (PubChem BioAssay)
# D2 ag-1: Beta-Arrestin HTS for Positive Allosteric Modulators of the Human D2 Dopamine Receptor: Agonists; D(2) dopamine receptor (Homo sapiens), P14416; DiscoveRx PathHunter D2 beta-arrestin, luminescence, 90 min; 100% = 57 uM dopamine signal; activation, % (concentration not given with the values); hit rate 0.084% among 360,000; in the data active means activation above about 40%; inconclusive means between about 15% and that limit
# Target sequence (P14416 whole entry, looked up): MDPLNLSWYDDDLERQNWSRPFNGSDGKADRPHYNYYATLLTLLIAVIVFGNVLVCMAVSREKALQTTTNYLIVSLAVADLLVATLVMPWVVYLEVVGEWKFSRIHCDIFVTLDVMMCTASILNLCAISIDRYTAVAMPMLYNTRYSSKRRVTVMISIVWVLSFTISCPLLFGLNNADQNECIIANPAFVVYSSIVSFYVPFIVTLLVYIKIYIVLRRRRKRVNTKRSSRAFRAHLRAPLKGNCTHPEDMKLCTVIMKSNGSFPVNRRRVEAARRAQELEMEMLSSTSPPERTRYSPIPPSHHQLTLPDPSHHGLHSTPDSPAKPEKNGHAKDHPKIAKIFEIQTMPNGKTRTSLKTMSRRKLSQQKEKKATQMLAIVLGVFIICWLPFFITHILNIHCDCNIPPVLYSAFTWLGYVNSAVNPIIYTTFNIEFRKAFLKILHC
#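 Agonist mode: compounds alone added to overnight-plated D2 PathHunter cells for 90 min at 37 C, with 57 uM final dopamine (EC100) defining full response. Beta-arrestin recruitment detected by chemiluminescent reagent, read after 1 h at ambient temperature.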
# D2 ag-2: HTS Assay for Allosteric Agonists of the Human D2 Dopamine Receptor: Primary Screen for Agonists | HEK293 T-REx D2 cells, calcium flux agonist mode | activation, % at 2 µM | hit rate 0.53% among 340,000 | AID 485358, 2010;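 active means activation over 3 SD above normal in the single-dose calcium agonist read, cut at about 30% in these data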; further: 0% is about no effect
#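 Calcium-flux readout, 1 cycle/sec over 180 s following compound pin transfer, in inducible HEK293 Trex D2 cells (force-coupled); dopamine controls included. Positive calcium responses during this window marked compounds as potential agonists.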
# D2 PAM-1: HTS Assay for Positive Allosteric Modulators of the Human D2 Dopamine Receptor: Primary Screen for Potentiators | D(2) dopamine receptor (Homo sapiens), P14416 | HEK293 T-REx D2, calcium flux, EC20 dopamine potentiation | potentiation, % at 10 µM | hit rate 0.34% among 340,000 | AID 485347, 2010;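 active means potentiation over 3 SD above the plate norm, cut at about 30% in these data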; further: 0% is about no effect
#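 Primary screen. Calcium kinetics in induced HEK293 T-REx D2 cells: compound pre-addition 180 s, EC20 dopamine, 180 s more.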
# D2 PAM-2: Beta-Arrestin HTS for Positive Allosteric Modulators of the Human D2 Dopamine Receptor: Potentiators; D(2) dopamine receptor (Homo sapiens), P14416; DiscoveRx D2 beta-arrestin cells, luminescence, 90 min; 100% = 57 uM dopamine signal; potentiation, % (test concentration not listed); hit rate 0.23% among 360,000; AID 624464, 2012; in the data active means potentiation above about 50%; inconclusive means mostly about 30% to 49%
#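 D2 cells co-treated with compound plus 50 nM dopamine (EC20) for 90 min at 37 deg C to detect potentiation. Beta-arrestin recruitment was read as enzyme-fragment luminescence after 1 h at ambient temperature. Full response was set by 57 uM dopamine.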
# D2 antagonist: HTS Assay for Allosteric Antagonists of the Human D2 Dopamine Receptor: Primary Screen for Antagonists; D(2) dopamine receptor (Homo sapiens), P14416; HEK293 TREx D2 cells, calcium flux, dopamine EC80; inhibition, % at 10 µM; hit rate 2% among 340,000; in the data active means inhibition above about 30%; inactive means below that, where a call was filed; further: 0% is about no effect
#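 Calcium mobilization kinetics were recorded at 1 s intervals in tetracycline-induced HEK293 T-REx D2 cells, first for 180 s after compound addition and then 180 s after EC80 dopamine.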
# D3 arrestin ag: qHTS of D3 Dopamine Receptor Agonist: D3 Dopamine Receptor B-arrestin Agonist Confirmatory Assay | shares compounds with D2 ag-2 | DiscoveRx D3 beta-arrestin cells, luminescence, 90 min | Potency, µM (series often up to 76.9 µM), inactives show at the highest dose activation, hits mostly activators | hit rate 4% among 2,300 | AID 720506, 2013;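 further: potency means the concentration at half of the fitted maximal effect; 100% = dopamine control response; nearly all actives have a fitted effect of over 70% in size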
# D2 ag-3: qHTS of D3 Dopamine Receptor Agonist: D2 Dopamine Receptor B-arrestin Agonist Counterscreen | shares compounds with D2 ag-2 | DiscoveRx PathHunter D2 beta-arrestin, luminescence, 90 min; response scale: percent relative to full dopamine signal | Potency, µM (titrated, usually from 76.9 µM), for inactives: at the top dose activation, hits mostly activators | hit rate 5.9% among 2,300 | AID 720507, 2013; further: potency means the concentration at half of the fitted maximal effect; % of control where 0% means no effect; nearly all actives have a fitted effect of over 70% in size
# Active calls of the source: *; ? = inconclusive; / = no result given. Sampled rows, rich in hits. Any-hit rate of the full collection: about 2.4%. Unless noted, the call rests on the fitted dose curve; in most records, active means well fitted activation curve with a large enough effect; inconclusive means small, poorly fitted or top-dose-only effect; inactive means flat fitted curve, though single readings scatter.
SMILES,D2 ag-1,D2 ag-2,D2 PAM-1,D2 PAM-2,D2 antagonist,D3 arrestin ag,D2 ag-3
CC(NC(=O)CCC(=O)N1CCCCCC1)c1ccccc1 (configuration not stated),0,44*,-23,3,10,-1%,-2%
Cc1ccc(C)c(N2CCN(C(=O)c3c4c(nc5ccccc35)C(=O)N(C3CCCCC3)C4)CC2)c1,/,/,10,/,/,/,/
COC(=O)CCC(C)N1CCC(Oc2ccc(C(=O)N3CCCC3)cc2)CC1 (configuration not stated),-4,52*,-18,-20,9,7%,6%
COc1ccccc1N1CCN(CCC(=O)Nc2ccc3c(c2)OCO3)CC1,-1,55*,-18,-16,80*,-4%,1%
COc1ccc(Br)cc1CNC(=O)c1cc(=O)[nH]c2ccc(S(=O)(=O)N3CCCCC3C)cc12 (configuration not stated),/,0,-8,/,/,/,/
Cn1nnnc1Sc1ncnc2scc(-c3ccc(F)cc3)c12,-2,/,/,1,/,-2%,-4%
Cc1ccc(Cn2c(=O)c3ccccc3n3c(CCC(=O)NCCN4CCOCC4)nnc23)cc1,5,63*,-27,-8,-11,-8%,-1%
O=C(NCC(c1ccco1)N1CCN(c2ccccc2F)CC1)C(=O)NC1CCCCC1 (configuration not stated),6,2,8,-2,9,/,/
COc1ccc(SC[C@H](Cc2ccccc2)N2CC[C@@H](C(C)(C)C)CCC2=O)cc1,2,1,1,2,6,-12%,-3%
COc1ccccc1CNCC(=O)Nc1cc(S(=O)(=O)N2CCOCC2)ccc1Cl,7,19,-11,-4,85*,19%,?
COc1ccc(C(=O)NCc2ccc3c(c2)CCN3C(C)=O)c(OC)c1,/,0,14,/,/,/,/
CC(C)n1c(SCC(=O)Nc2ccc(F)cc2)nc2c(oc3ccccc32)c1=O,/,0,1,/,/,/,/
COc1cccc(C(=O)N2CCN(c3ccccn3)CC2)c1,?,/,-18,-4,/,?,26%
NC(=O)c1ccc(NC(=O)CN2CCN(c3ccc(Cl)cc3)CC2)cc1,-4,/,6,-2,/,/,/
Cc1ccc(NC2=NCC(=O)N2Cc2cccs2)cc1C,-4,/,/,1,/,1%,2%
O=C(NCCNC(=O)c1ccco1)c1ccco1,-4,-3,/,1,-2,/,/
CCN1CCN(CCCN(Cc2ccco2)C(=S)Nc2ccc(C)c(Cl)c2)CC1,2,2,-6,-19,-15,/,/
Cc1ccc(-n2nnnc2SCC(=O)c2c(N)n(C3CC3)c(=O)[nH]c2=O)c(C)c1,0,1,0,1,-8,6%,-3%
COc1ccccc1CNC1CCN(Cc2ccccc2)CC1,-4,/,/,-14,/,/,/
C[C@]12CCC(O)CC1CCC1C2CC[C@]2(C)C(c3cc(C(F)(F)F)n[nH]3)CCC12 (some centres not stated),-3,16,11,5,44*,?,?
O=C(c1cccs1)N1CCC(N2CCN(c3ccccc3)CC2)CC1,?,85*,-25,1,54*,7.1µM*,?
O=C(Nc1ccccc1Cl)N1CCN(c2ccccn2)CC1,5,64*,-24,9,15,-2%,-1%
COC(=O)c1ccccc1NC(=O)CSc1nnc(-c2cccnc2)o1,-3,-3,/,-10,7,/,/
O=C(CCCn1c(=O)[nH]c2ccsc2c1=O)N1CCN(Cc2ccc3c(c2)OCO3)CC1,-3,/,-6,-19,/,-1%,10%
CCc1ccc(-n2c(=O)c3c(C)c(C)sc3n(CC(=O)NCC3CCCO3)c2=O)cc1 (configuration not stated),-4,0,-4,-2,3,/,/
SMILES,D2 ag-1,D2 ag-2,D2 PAM-1,D2 PAM-2,D2 antagonist,D3 arrestin ag,D2 ag-3
COc1ccc(C2CC(=O)C=C(O)C2)cc1 (configuration not stated),-1,53*,-16,-14,-9,-4%,-3%
COc1cccc2c1cc1c(=O)n(CC(=O)N3CCC(C)CC3)nc(C)n12,?,/,-9,12,/,-4%,?
COc1ccc(Nc2nc3ccccc3nc2NS(=O)(=O)c2ccc(Cl)cc2)cc1OC,/,5,-4,/,/,/,/
O=C(Nc1ccon1)c1nc[nH]c1C(=O)N1CCc2ccccc2C1,-2,0,0,-10,-6,-1%,-4%
NS(=O)(=O)c1ccc(-c2ccc(/C=N/Nc3ccc(C(=O)O)cc3)o2)cc1,?,4,-1,16,8,11%,15%
CCc1ccccc1NS(=O)(=O)c1cc(Br)cc2c1N(C(=O)C1CC1)CC2,/,-1,-10,/,/,/,/
O=C(NCCN1CCC(Cc2ccccc2)CC1)C1CCCN(S(=O)(=O)c2cnc[nH]2)C1 (configuration not stated),-4,14,-12,-5,-23,/,/
Cc1cccc(C(=O)NCCN2CCN(c3ccccc3)CC2)c1,2,49*,-22,-21,91*,?,6%
C=CCC1NCCc2c(Br)cccc21 (configuration not stated),4,47*,-16,-11,29,-15%,0%
O=S(=O)(c1ccc(OCC(O)CN2CCN(c3ccccc3)CC2)cc1)N1CCOCC1 (configuration not stated),44*,85*,-23,13,96*,?,7.1µM*
COc1ccc(C(=O)N2CCN(CCCc3ccccc3)CC2)cc1OC,-1,40*,-19,-16,-24,?,12%
S=C(Nc1ccc(Oc2ccccc2)cc1)N1CCN(c2ccccn2)CC1,1,13,7,0,-31,18%,4%
CCN(CC)CCCN=C1N[C@@H](c2ccccc2)C(C(=O)OC)=C(C)N1CC,-2,77*,-25,-6,12,-3%,-3%
O=C(NCCCN1CCN(c2cccc(Cl)c2)CC1)c1cccc(N2CCCC2=O)c1,2,48*,-24,-42,13,-4%,7%
COc1ccc(NC(=O)NCCCN2CCN(c3ccccc3F)CC2)cc1,6,82*,-25,-4,92*,?,24%
